# According to PubChem BioAssay (NCI):
# About 83,000 compounds went through this panel and 20% of them were active in at least one assay; those are over-represented in the sample as a whole.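 Testing used 96-well plates and a 48-hour single-concentration exposure. Example: -40 means 40% of the starting cells died.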 Unmarked numbers belong to inactive results. Active and inactive are the calls of the source. How the source made its calls: active means growth percent below 10; inactive means the rest.
# Legend:
# Assay in all cases: NCI-60 one-dose screen, 48 h (100 = growth as untreated, 0 = no growth, -100 = all killed)
# Details in all cases: 10 µM unless noted
# NCI-H23 lung = tested on: NCI-H23 lung
# NCI-H226 lung = tested on: NCI-H226 lung
# NCI-H322M lung = tested on: NCI-H322M lung
# HOP-62 NSCLC = tested on: HOP-62 NSCLC
# NCI-H460 lung = tested on: NCI-H460 lung
# HOP-92 NSCLC = tested on: HOP-92 NSCLC
# NCI-H522 lung = tested on: NCI-H522 lung
# A549/ATCC NSCLC = tested on: A549/ATCC NSCLC
# 786-0 renal = tested on: 786-0 renal
# COLO 205 colon = tested on: COLO 205 colon
# DU-145 prostate = tested on: DU-145 prostate
# K-562 leukemia = tested on: K-562 leukemia
# MALME-3M melanoma = tested on: MALME-3M melanoma
# MDA-MB-231 breast = tested on: MDA-MB-231 breast
# RXF 393 renal = tested on: RXF 393 renal
# SF-268 CNS = tested on: SF-268 CNS
# SF-295 CNS = tested on: SF-295 CNS
# SF-539 CNS = tested on: SF-539 CNS
# UACC-257 melanoma = tested on: UACC-257 melanoma
# M14 melanoma = tested on: M14 melanoma
Compound,growth (NCI-H23 lung),growth (NCI-H226 lung),growth (NCI-H322M lung),growth (HOP-62 NSCLC) [%],growth (NCI-H460 lung),growth (HOP-92 NSCLC),growth (NCI-H522 lung),growth (A549/ATCC NSCLC),growth (786-0 renal),growth (COLO 205 colon),growth (DU-145 prostate) [%],growth (K-562 leukemia),growth (MALME-3M melanoma) [%],growth (MDA-MB-231 breast),growth (RXF 393 renal),growth (SF-268 CNS),growth (SF-295 CNS),growth (SF-539 CNS),growth (UACC-257 melanoma) [%],growth (M14 melanoma)
CNc1ccc(-c2cc(=O)oc3ccc(Cl)cc23)cc1,18.5%,48.1%,54.4%,26.2,6.78% (active),37.3%,-25.3% (active),10.1%,37.3%,-15.1% (active),18,11%,110,16.2%,43.1%,27.6%,18.1%,-2.97% (active),38,25.4%
COc1cc(C=Nc2oc(-c3ccccc3)c(-c3ccccc3)c2C#N)cc(CN2CCCCC2)c1O,88.6%,90.5%,99.6%,97.8,101%,103%,88%,105%,102%,122%,107,102%,110,106%,104%,94.9%,102%,101%,116,109%
COc1cccc(-c2nc3sccn3c2-c2ccnc(NCCCNS(=O)(=O)c3cccc(F)c3)c2)c1,21.3%,19.1%,72%,33.4,44.9%,49.5%,18.1%,18.1%,52.6%,19%,31.9,11.4%,28.1,65.4%,66.7%,40.9%,9.57% (active),70%,20.6,10.9%
Cn1cc(C(=O)c2nc(-c3c[nH]c4ccccc34)no2)c2ccccc21,65.6%,57.3%,68.2%,78.9,35.2%,63.8%,56.5%,73.7%,98.4%,56%,102,37.9%,58.4,69.8%,90.1%,92.1%,68.5%,91.7%,83.9,64.5%
O=C1/C(=C/c2ccccc2)SC(=S)N1CCc1ccc(O)cc1,98%,90.2%,97.1%,94,99.4%,79.9%,54.8%,93.6%,89.5%,108%,90.1,90.9%,92.2,87.3%,101%,85.3%,97%,90.1%,98.9,97.1%
COC[C@H](C)n1c(C2CCOCC2)nc2cnc3cc(-c4c(C)noc4C)c(OC)cc3c21,70.4%,67%,50.4%,39.8,65.2%,37.1%,34.4%,45.6%,51.6%,28.9%,77.5,39.1%,75.7,55.4%,67%,76.7%,53.7%,40.7%,38.3,42.5%
CC(C)(O)c1cn(CCCCN2C(=O)C(=O)c3ccccc32)nn1,95.8%,94.8%,108%,94.8,102%,102%,87.4%,99.7%,98.3%,112%,113,94.3%,105,99.7%,104%,99.7%,102%,96.4%,103,97.7%
OCC(O)c1nc2ccc3[nH]ncc3c2c2c1CCCC2 (stereo not given),2.08% (active),-4.5% (active),8.59% (active),10.6,5.14% (active),-10.3% (active),13.3%,6.34% (active),4.15% (active),1.61% (active),11.7,37.2%,19,1.65% (active),-58.4% (active),-3.77% (active),9.19% (active),-39.1% (active),10.2,5.99% (active)
Brc1ccc(-c2csc(Nc3ccccn3)n2)cc1,58.8%,73%,95.2%,85.4,91.5%,73%,78.2%,91.3%,88.5%,107%,109,57.1%,76.3,86.3%,118%,115%,99.9%,102%,105,96.9%
COc1ccc(CCNc2nc(SC)nc(-c3cccc([N+](=O)[O-])c3)c2C#N)cc1OC,92.7%,49.2%,88.2%,67.6,88.5%,75.8%,66.7%,82.2%,93.2%,113%,91.7,92.1%,77.8,83.1%,90.1%,63.6%,88.5%,74.6%,89.7,93.1%
CC(C)(C)c1cc(C(C)(C)C)cc(S(=O)(=O)Nc2cc3ccccc3cc2C(=O)NCCN)c1,85.7%,73.8%,64.2%,83.1,-20.3% (active),50%,48%,38.6%,86.3%,-85.6% (active),22.5,-37% (active),55,5.92% (active),29.1%,69.3%,12.4%,96%,81,-59.9% (active)
Fc1ccc2[nH]cc(SSc3c[nH]c4ccc(F)cc34)c2c1,45.9%,52%,89.7%,31.7,30.5%,-27.9% (active),0.948% (active),19.3%,60.8%,40.9%,90.4,23.2%,83.6,42.7%,14.4%,17.7%,-17.2% (active),36.8%,78.7,53.2%
FC(F)(F)c1nc2c(NCc3ccc(-c4ccccc4)cc3)cccc2[nH]1,80.8%,79%,85.8%,106,44.8%,62%,50.8%,55.5%,85%,90.3%,81.2,6.87% (active),71.4,57.7%,85.7%,76.5%,88.9%,81.3%,87.7,90.1%
COCCNc1ccc2c3c(cccc13)C(=O)N(CCN(C)C)C2=O,25.6%,5.99% (active),23.1%,50.9,-21.9% (active),18.4%,-25.6% (active),5.73% (active),32.1%,6.86% (active),27.7,-7.82% (active),22.2,46.6%,-23.7% (active),26.3%,16.8%,22.9%,16.8,29%
O=C1CC[C@H](c2ccc(O)c3c2C(=O)[C@@H]2O[C@@H]2C3=O)c2cccc(O)c21,94.4%,-14.6% (active),98%,79,97.1%,38.4%,-29.4% (active),87.2%,44.8%,-34.6% (active),21.1,0.986% (active),86.5,43.5%,16.9%,84.4%,91.3%,75%,38,69.6%
